Records with an inconclusive call do not appear. Calls of active or inactive are those of the source. Calls come from the whole dose curve; as a rule, active = well fitted inhibition curve with a large enough effect; inconclusive = small, poorly fitted or top-dose-only effect; inactive = flat fitted curve, though single readings scatter.
Molecular target: Glutathione peroxidase 1 (Homo sapiens) (UniProt P07203)
Test: Primary qHTS Assay for Inhibitors of Recombinant Selenoprotein Glutathione Peroxidase 1 (GPX1) (AID 1845191); note: nearly all actives have a fitted effect of over 65% in size
Settings: recombinant GPX1, GR-coupled NADPH fluorescence, 15 min; series mostly up to 27.7 µM; activity, negative = inhibition: at the top concentration
Method in brief: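 GPX1 10 nM, GR 100 nM, GSH 1 mM, NADPH 0.5 mM, CHP 0.5 mM (final). 30-min cpd preincubation, RT. Ex340/Em450 read t=0, t=15 min.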
% is set by controls: 0 for no effect and ±100 for the full control effect.

Glutathione peroxidase 1 (Homo sapiens), sequence (P07203 whole entry, looked up): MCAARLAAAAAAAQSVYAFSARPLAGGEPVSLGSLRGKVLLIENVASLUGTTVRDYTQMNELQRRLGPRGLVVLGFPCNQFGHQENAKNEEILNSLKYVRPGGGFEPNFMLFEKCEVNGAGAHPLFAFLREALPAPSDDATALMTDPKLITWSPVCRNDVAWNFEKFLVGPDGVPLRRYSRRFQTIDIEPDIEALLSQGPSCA

Row | Structure (SMILES) | outcome | activity, negative = inhibition | Potency
1 | N#Cc1ccc(C2CCCc3cncn32)cc1 (stereo not given) | inactive | – | –
2 | OC[C@H]1O[C@@H](Oc2cc(O)cc(-c3cc4ccc(O[C@@H]5O[C@H](CO)[C@@H](O)[C@H](O)[C@H]5O)cc4o3)c2)[C@H](O)[C@@H](O)[C@@H]1O | inactive | – | –
3 | O=C(OC[C@H]1O[C@H](O[C@]2(CO)O[C@H](CO)[C@@H](O)[C@@H]2O)[C@H](O)[C@@H](O)[C@@H]1O)c1ccc(O)cc1 | – | -14.4% (inactive) | –
4 | CC1(C)CC[C@]2(C(=O)O)CC[C@]3(C)C(=CCC4[C@@]5(C)CC[C@H](O[C@@H]6O[C@H](C(=O)O)[C@@H](O)[C@H](O[C@@H]7O[C@H](CO)[C@H](O)[C@H](O)[C@H]7O)[C@H]6O[C@@H]6O[C@H](CO)[C@@H](O)[C@H](O)[C@H]6O)C(C)(C)C5CC[C@]43C)[C@@H]2C1 (stereo not given in full) | – | -0.903% [at 9.52 µM] (inactive) | –
5 | COc1c2ccoc2nc2c(OC)c(O[C@@H]3O[C@@H](C)[C@H](O)[C@@H](O[C@@H]4O[C@H](CO)[C@@H](O)[C@H](O)[C@H]4O)[C@H]3OC(C)=O)ccc12 | – | -30.1% [at 15.3 µM] (inactive) | –
6 | C/C=C1\[C@H](O[C@@H]2O[C@H](CO)[C@@H](O)[C@H](O)[C@H]2O)OC=C(C(=O)OCCc2ccc(O)cc2)[C@H]1CC(=O)OCCc1ccc(O)cc1 | – | -14.2% [at 15.3 µM] (inactive) | –
7 | Nc1ncnc2c1C(=O)N(c1ccc(C3CCC(CC(=O)O)CC3)cc1)CCO2 (stereo not given) | – | – | inactive
8 | CC1=CCC2C(C)(C)CCCC2(C)C1CC12OC1C(O)C(CO)=CC2O (stereo not given) | inactive | – | –
9 | CCOC(=O)C1=C(N)Oc2ccc(Cl)cc2C1C(C#N)C(=O)OCC (stereo not given) | – | -19.2% [at 48.8 µM] (inactive) | –
10 | Cc1cn(-c2cc(NC(=O)c3ccc(C)c(Nc4nccc(-c5cnccn5)n4)c3)cc(C(F)(F)F)c2)cn1 | – | -7.91% [at 48.8 µM] (inactive) | –
11 | COc1cc2c(cc1O)CC(O)(CO)C(CO)C2c1ccc(OC2OC(CO)C(O)C(O)C2O)c(OC)c1 (stereo not given) | inactive | – | –
12 | C=C1CC[C@@H]2[C@](C)(CO)[C@H](O[C@@H]3O[C@H](CO)[C@@H](O)[C@H](O)[C@H]3O)CC[C@@]2(C)[C@@H]1C/C=C1/C(=O)OC[C@H]1O | – | -5.61% (inactive) | –
13 | COc1ccc2[nH]c(S(=O)Cc3ncc(C)c(OC)c3C)nc2c1 (stereo not given) | inactive [at 48.8 µM] | – | –
14 | O=C(NCCN1CCCC1)c1cc(-c2ccc(CN3CCOCC3)cc2)nc2ccc(F)cc12 | inactive | – | –
15 | CN[C@H](CNC(=O)N1CCC[C@@H]([C@@H](OCCNC(=O)OC)c2cccc(Cl)c2)C1)C[C@H]1CCCOC1 | inactive [at 48.8 µM] | – | –
16 | CCC(C)(C)C1CCc2c(sc(NC(=O)c3ccc(Br)cc3)c2C#N)C1 (stereo not given) | – | -8.96% [at 48.8 µM] (inactive) | –
17 | CCC(C)C(N)C(=O)NCCN1CCOCC1 (stereo not given) | inactive [at 48.8 µM] | – | –
18 | CN(C)c1ccc(C2O[C@@H](c3ccccc3)C[C@H](c3ccccc3)O2)cc1 (stereo not given in full) | – | 2.64% [at 48.8 µM] (inactive) | –
19 | CCC(C)/C=C(C)/C=C/C1=CC2=C(Cl)C(=O)C(C)(OC(C)=O)C(=O)C2=CN1C(CCCN=C(N)N)C(=O)O (stereo not given) | – | -14.3% (inactive) | –
20 | CC1(C)O[C@H]2CC(=O)OC[C@@]23C1=C(O)C(=O)[C@]1(C)C3CC[C@@]2(C)[C@H](c3ccoc3)OC(=O)[C@H]3O[C@]321 (stereo not given in full) | inactive | – | –
21 | CC(C)=CCC/C(C)=C/CO[C@@H]1O[C@H](CO[C@@H]2O[C@@H](CO)[C@H](O)[C@H]2O)[C@@H](O)[C@H](O)[C@H]1O | inactive | – | –
22 | CC(C)CC(=O)NCCn1cc(C(=O)O)c(=O)cc1C(O)c1ccccc1 (stereo not given) | inactive | – | –
23 | COc1cc(Nc2nc3ccccc3nc2NS(=O)(=O)c2cccc(NC(=O)c3ccc(C)c(OC)c3)c2)cc(OC)c1 | inactive [at 48.8 µM] | – | –
24 | Cc1cccc(-c2nn3c(c2-c2ccnc4ccc(C(N)=O)cc24)CCC3)n1 | – | – | inactive
25 | CC1(C)CC[C@]2(C(=O)O[C@@H]3O[C@H](CO)[C@@H](O)[C@H](O)[C@H]3O)CC[C@]3(C)C(=CCC4[C@@]5(C)CC[C@H](O[C@@H]6O[C@H](C(=O)O)[C@@H](O)[C@H](O)[C@H]6OC6OC(CO)C(O)C(O)C6O)C(C)(C)C5CC[C@]43C)[C@@H]2C1 (stereo not given in full) | – | -6.19% [at 15.3 µM] (inactive) | –
26 | CCN1CCN(C(=O)N[C@@H](C(=O)N[C@@H]2C(=O)N3[C@@H]2SC(C)(C)[C@@H]3C(=O)O)c2ccccc2)C(=O)C1=O | – | 0.547% [at 48.8 µM] (inactive) | –
27 | CCC(C)/C=C(C)/C=C/C1=CC2=C(Cl)C(=O)C(C)(OC(C)=O)C(=O)C2=CN1CCCCC(N)C(=O)O (stereo not given) | – | 0.0192% (inactive) | –
28 | CC(C)c1ccc2c(c1)C(=O)CC1C(C)(C(=O)O)CCCC21C (stereo not given) | – | -15.8% (inactive) | –
29 | C=C(C(=O)O)[C@@H]1CC[C@@]2(C)CCC[C@@](C)(O)[C@@H]2C1 | – | -13.7% [at 48.8 µM] (inactive) | –
30 | O=C(c1c2ccccc2cc2ccccc12)N1CCC(N2CCC[C@@H](C(=O)N3CCOCC3)C2)CC1 | – | -28.3% [at 48.8 µM] (inactive) | –

Reference: PubChem BioAssay (NCATS)
